# In PubChem BioAssay (NCI):
# This is part of a sample that, as a whole, favours compounds with a hit. Of some 83,000 tested, about 20% had one in any assay.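 48-hour exposure, single concentration, 96-well plates; percent growth endpoint where 0 means no net growth. Active: below 10.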 Unmarked numbers belong to inactive results. Activity calls are given as the source filed them.
# Test system: HS 578T breast
# Test: NCI-60 one-dose screen, 48 h (100 = growth as untreated, 0 = no growth, -100 = all killed)
# Conditions: 10 µM
row,SMILES,growth
1,COc1ccc(-c2nn(-c3cccc(Cl)c3)cc2-c2cc(-c3ccccc3)[nH]c(=O)c2C#N)cc1,23.5%
2,CC(C)(C)OC(=O)N1CCc2c(sc3ncnc(N/N=C/c4ccccc4Br)c23)C1,98.7%
3,COc1ccc(-c2nn(-c3cccc(Cl)c3)cc2-c2nc(N)[nH]c(=O)c2C#N)cc1,76.6%
4,COc1ccc(-c2cc(-c3ccc(Cl)cc3)nc(SCCCC(=O)NO)n2)cc1,37.9%
5,COc1ccc(-c2nn(-c3cccc(Cl)c3)cc2-c2c(C#N)c(=O)n3[nH]c(-c4ccccc4)nc3c2C#N)cc1,101%
6,Cc1ccc(-n2c(C)nn3c(=O)c4c5c(sc4nc23)CN(C)CC5)cc1,107%
7,CCn1c(CSc2nc3ccccc3c(=O)n2CCc2ccccc2)n[nH]c1=S,91%
8,COc1cc2cc(Oc3ccc(NC(=O)Nc4ccc(Cl)c(Cl)c4)cc3)c(C)nc2cc1OC,45.1%
9,CCOC(=O)c1sc2ncnc(Nc3ccc4c(cnn4C(=O)Nc4ccc(C)c(Cl)c4)c3)c2c1C,112%
10,CN1CCc2c(sc3nc4n(-c5ccc(Cl)cc5)c(=O)[nH]n4c(=O)c23)C1,121%
11,COc1cc2c3c(n(C4CCN(C)CC4)c(=O)c2cc1OC)-c1cc2c(cc1C3=O)OCO2,109%
12,CCOC(=O)CSc1nc(-c2cc(OC)ccc2OC)cc(-c2ccc(OC)cc2)c1C#N,90.2%
13,CC(C)N(CCOc1ccc(-c2nc3sccn3c2-c2ccnc(S(C)(=O)=O)n2)cc1)C(C)C,76.6%
14,N#Cc1ccc(C(=O)CSc2nccc(Nc3ccc(C(=O)O)cc3)n2)cc1,98.7%
15,O=C(CNc1nnc(-c2cccnc2SCc2ccccc2)s1)Nc1nc(Cl)cc(Cl)n1,130%
16,COc1ccc(N(C)c2ncnc3occ(C)c23)cc1,110%
17,COC(=O)C1OC1c1cc([N+](=O)[O-])ccc1OC (stereo unspecified),111%
18,N#Cc1c(-c2ccc(Cl)cc2)cc(-c2cc(O)ccc2O)nc1N,27.6%
19,CN(C)CCN(Cc1ccccc1)c1ccc2ccccc2n1,92.4%
20,C=C/C(C)=C/C[C@]1(C)[C@H](C)[C@@H](OC(=O)CCC)[C@H](O)[C@@]23C(=C[C@H](OC)C[C@@H]12)[C@@H](OC(=O)CCC)O[C@H]3OC(C)=O,-31.5% (active)
21,O=C(Nc1cc([N+](=O)[O-])c2[nH]c(=O)c3ccccc3c2c1)C(F)(F)F,105%
22,Nc1nc(Cl)nc2c1ncn2C1O[C@H](CO)[C@@H](O)[C@@H]1F (stereo partly specified),82.5%
23,C#CC(C)(O)[C@@H]1C[C@H](CC(=O)O)C1(C)C (stereo partly specified),105%
24,COc1ccc(-c2nn(-c3cccc(Cl)c3)cc2/C=C2\NC(=S)N(c3ccc(Cl)cc3)C2=O)cc1,25.8%
25,COc1ccc2c(c1)OC(N)=C(C#N)C2c1cc(OC)c(OC)c(OC)c1 (stereo unspecified),25.3%
26,IC(I)I,-4.06% (active)
